Here are results for eight molecules from PubChem BioAssay.

Activity calls are given as the source filed them.

Experiment [1] is described as follows: optical density shifts of acrAB sulA E. coli – strain DRC41, OD650, 48 h, E. coli filamentation inducer project, primary screen (AID 1152).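 Further: E. coli MC1000 strain DRC41 lacking acrAB efflux pump and sulA.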 The note with it: higher = more signal, called active from +8 up or from −8 down.
The nature of experiment [2]: probe aLefty1 binding on compound microarray – biochemical, small-molecule microarray, 635/667 nm fluorescence, primary screen (AID 1153).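 Further: score merges spot fluorescence with signal-to-noise ratio from the scanned slide images.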 The note with it: higher = more signal.
The nature of experiment [3]: plasmodial surface anion channel blockers, osmotic lysis – cell-based, P. falciparum Indochina, OD700, 1 h, primary screen (AID 1154). Particulars: P. falciparum Indochina infected RBC osmotic lysis, higher = more signal, called active from +8 up or from −8 down.
The nature of experiment [4]: plasmodial surface anion channel blockers, osmotic lysis – cell-based, P. falciparum Indochina, OD700, 2 h, primary screen (AID 1155).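 Further: lysis reports solute entry through the parasite surface anion channel PSAC.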 The note with it: P. falciparum Indochina infected erythrocytes, higher = more signal, called active from +8 up or from −8 down.
Experiment [5] can be described thus: changes in parasitized red cell lysis, either direction – P. falciparum Indochina, OD700, 3 h, PSAC antagonist project, primary screen (AID 1156). Particulars: P. falciparum-infected erythrocytes, osmotic lysis, higher = more signal, called active from +8 up or from −8 down.
A short description of experiment [6]: plasmodial surface anion channel blockers, osmotic lysis – cell-based, P. falciparum Indochina, OD700, 18 h, primary screen (AID 1157). The note with it: P. falciparum Indochina infected erythrocytes, osmotic lysis OD700, 18 h; higher = more signal, called active from +8 up or from −8 down.
Experiment [7] can be described thus: S6 kinase pathway phospho-S6 level changes – cell-based, A549, cytoblot, luminescence, serum-stimulated, primary screen (AID 1158).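 Further: serum-stimulated A549 lung adenocarcinoma cells; signal is phosphorylated S6 detected by cytoblot immunostaining with HRP secondary.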 Particulars: 5 h, higher = more signal.
The target of experiment [8] is NADPH oxidase 2 (Homo sapiens) (UniProt P04839). Kind of experiment: compounds shifting NOX2 Amplex Red fluorescence – cell-based, HEK293-NOX2, PMA-stimulated, NOX inhibitor project, primary screen (AID 1159). Further: test concentration not given here. The note with it: 45 min, higher = more signal, called active from +8 up or from −8 down.
The target of experiment [9] is NADPH oxidase 4 (Homo sapiens) (UniProt Q9NPH5). Kind of experiment: compounds shifting NOX4 Amplex Red fluorescence – cell-based, HEK293-NOX4, tetracycline-induced, NOX inhibitor project, primary screen (AID 1160). Particulars: HEK293-NOX4, Amplex Red H2O2 fluorescence, 45 min; higher = more signal, called active from +8 up or from −8 down.
Experiment [10] addresses NADPH oxidase 5 (Homo sapiens) (UniProt Q96PH1). Kind of experiment: compounds shifting NOX5 Amplex Red fluorescence – cell-based, HEK293-NOX5, NOX inhibitor project, primary screen (AID 1161). Particulars: HEK293-NOX5, ionomycin, 45 min, higher = more signal.

Sequence of NADPH oxidase 2 (Homo sapiens) (P04839 whole entry, looked up): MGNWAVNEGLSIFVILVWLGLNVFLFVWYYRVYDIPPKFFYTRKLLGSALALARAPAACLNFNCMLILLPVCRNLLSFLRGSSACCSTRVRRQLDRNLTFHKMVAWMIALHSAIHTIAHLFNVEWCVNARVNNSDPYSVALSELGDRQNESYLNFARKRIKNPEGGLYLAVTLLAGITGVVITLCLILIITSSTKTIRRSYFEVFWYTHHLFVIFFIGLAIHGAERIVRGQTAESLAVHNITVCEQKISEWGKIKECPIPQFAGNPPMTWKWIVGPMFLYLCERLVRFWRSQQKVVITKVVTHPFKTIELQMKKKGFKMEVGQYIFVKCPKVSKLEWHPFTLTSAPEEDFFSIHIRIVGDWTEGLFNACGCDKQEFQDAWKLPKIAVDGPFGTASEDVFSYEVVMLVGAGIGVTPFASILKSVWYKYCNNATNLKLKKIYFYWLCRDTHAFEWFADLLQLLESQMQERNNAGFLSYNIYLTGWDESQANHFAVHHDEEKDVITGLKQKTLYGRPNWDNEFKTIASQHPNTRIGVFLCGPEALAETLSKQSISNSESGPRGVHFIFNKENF
Sequence of NADPH oxidase 5 (Homo sapiens) (Q96PH1 whole entry, looked up): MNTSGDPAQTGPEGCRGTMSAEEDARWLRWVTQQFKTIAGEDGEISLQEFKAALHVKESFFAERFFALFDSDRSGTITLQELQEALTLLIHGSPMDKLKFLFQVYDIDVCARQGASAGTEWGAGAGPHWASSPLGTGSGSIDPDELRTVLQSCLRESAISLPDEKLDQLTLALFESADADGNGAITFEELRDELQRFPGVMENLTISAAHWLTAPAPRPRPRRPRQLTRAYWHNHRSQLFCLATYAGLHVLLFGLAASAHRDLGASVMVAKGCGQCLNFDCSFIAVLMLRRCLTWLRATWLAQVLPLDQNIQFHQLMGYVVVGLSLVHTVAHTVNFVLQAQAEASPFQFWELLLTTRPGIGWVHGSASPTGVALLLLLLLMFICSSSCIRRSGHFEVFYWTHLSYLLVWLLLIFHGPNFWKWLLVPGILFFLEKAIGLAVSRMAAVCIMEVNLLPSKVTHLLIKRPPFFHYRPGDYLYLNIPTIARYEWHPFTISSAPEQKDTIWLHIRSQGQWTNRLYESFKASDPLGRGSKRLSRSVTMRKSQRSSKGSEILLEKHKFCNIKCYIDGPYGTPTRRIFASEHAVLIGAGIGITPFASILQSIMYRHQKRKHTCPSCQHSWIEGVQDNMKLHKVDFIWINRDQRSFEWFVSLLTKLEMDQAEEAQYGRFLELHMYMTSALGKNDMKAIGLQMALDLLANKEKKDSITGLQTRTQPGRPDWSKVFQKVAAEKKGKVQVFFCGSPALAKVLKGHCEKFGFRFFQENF
Sequence of NADPH oxidase 4 (Homo sapiens) (Q9NPH5 whole entry, looked up): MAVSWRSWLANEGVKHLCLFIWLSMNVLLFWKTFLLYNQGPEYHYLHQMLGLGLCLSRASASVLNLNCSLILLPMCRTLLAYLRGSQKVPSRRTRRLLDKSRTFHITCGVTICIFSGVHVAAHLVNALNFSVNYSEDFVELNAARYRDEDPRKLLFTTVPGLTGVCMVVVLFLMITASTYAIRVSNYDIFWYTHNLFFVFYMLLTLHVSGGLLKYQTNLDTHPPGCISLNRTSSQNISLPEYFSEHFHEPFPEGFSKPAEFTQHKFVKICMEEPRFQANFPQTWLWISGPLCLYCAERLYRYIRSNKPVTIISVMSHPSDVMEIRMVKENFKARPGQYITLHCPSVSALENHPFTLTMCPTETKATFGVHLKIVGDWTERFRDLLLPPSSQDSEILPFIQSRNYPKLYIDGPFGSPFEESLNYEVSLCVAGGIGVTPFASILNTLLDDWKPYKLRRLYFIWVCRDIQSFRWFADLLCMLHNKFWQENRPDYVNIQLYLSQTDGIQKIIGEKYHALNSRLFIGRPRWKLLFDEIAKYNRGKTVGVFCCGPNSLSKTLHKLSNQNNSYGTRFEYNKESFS

In the case of `CCCCCCc1nc(-c2cc(C)c(OC)c(C)c2)c(C)c2c1[Si](C(C)C)(C(C)C)OC2`, the z-score in experiment [1] is 0.03 (inactive); in experiment [3] it was 1.53 (inactive); in [4], -0.314 (inactive); in experiment [5], 1.02 (inactive); in [6] it was -0.348 (inactive); in experiment [7], 1.94. For the same molecule, the z-score in experiment [8] is -2.5 (inactive); in experiment [9] it was 0.626 (inactive); in experiment [10], -2.23. For the same molecule, the composite z-score in experiment [2] amounted to 0.0056.
As to `COCCCNC(=O)[C@@]1(Cc2ccccc2N=[N+]=[N-])N=C(c2ccc(OCCCO)cc2)O[C@H]1c1ccccc1`, the z-score was -0.3 (inactive) in [1]; 21.5 (active) in experiment [3]; 4.21 (inactive) in [4]; 1.28 (inactive) in [5]; 1.4 (inactive) in experiment [6]; 0.796 in experiment [7]. Further, the z-score is -2.06 (inactive) in [8], -0.374 (inactive) in experiment [9] and -1.63 in experiment [10]. Also, the composite z-score in [2] came out at 0.535.
Turning to `C=CCOC(=O)[C@H]1[C@@H]2C(=O)O[C@@H](c3ccccc3)[C@@H](c3ccccc3)N2[C@@H](c2ccc(OCCOC(=O)[C@H]3C[C@H]4C(=O)N[C@@H](CC(C)C)C(=O)N4[C@H]3c3cccc(OCCO)c3)cc2)[C@]12C(=O)Nc1ccc(I)cc12`, the z-score was -0.811 (inactive) in experiment [1]; 2.5 (inactive) in experiment [3]; 1.3 (inactive) in experiment [4]; 0.844 (inactive) in experiment [5]; 0.963 (inactive) in experiment [6]; 0.547 in experiment [7]. Moreover, the z-score in experiment [8] was 1.35 (inactive); in [9] it was 1.6 (inactive); in [10], 1.14. The molecule further yielded a composite z-score in experiment [2] of -0.33.
Take `COC(=O)[C@@]1(Cc2ccccc2)[C@@H]2C(=CC(=O)[C@H]2CC(=O)C(=O)N(C)C)CN1C(=O)c1ccccc1`: the z-score in experiment [1] was 0.174 (inactive); in experiment [3], 4.6 (inactive); in [4], 0.329 (inactive); in [5], 0.864 (inactive); in experiment [6] it was 0.664 (inactive); in experiment [7], -0.52. Moreover, the z-score in experiment [8] was -0.0425 (inactive); in experiment [9] it was 0.705 (inactive); in [10] it was 0.16. This molecule also gave a composite z-score in [2] of 0.0093.
In the case of `CCOC(=O)C1=CC[C@@H](c2ccccc2C(F)(F)F)N(S(=O)(=O)c2ccc(C)cc2)[C@H]1c1ccc(C#N)cc1`, the z-score in experiment [1] is -0.53 (inactive); in [3], 0.873 (inactive); in experiment [4], 1.65 (inactive); in experiment [5], 0.341 (inactive); in experiment [6], 0.876 (inactive); in experiment [7], -0.669. Also, the z-score in [8] is 0.823 (inactive); in [9], 0.699 (inactive); in [10], 0.102. Further, in experiment [2], the composite z-score was 0.165.
As to `CN(C)c1ccc(C(O)C2C=CC3C(=O)N(c4ccccc4)C(=O)C3N2Nc2ccc([N+](=O)[O-])cc2)cc1` (stereo not given), the z-score in experiment [1] is -1.16 (inactive); in [3], 4.9 (inactive); in [4], 1.16 (inactive); in experiment [5], 1.69 (inactive); in experiment [6] it was 0.73 (inactive); in experiment [7], -0.503. Besides, the z-score in [8] is -1.95 (inactive); in experiment [9], -4.56 (inactive); in experiment [10], -4.69. For the same molecule, the composite z-score in experiment [2] came out at 0.388.
With `COc1ccc(CCNC(=O)[C@@H]2c3ccccc3C(=O)N(Cc3cc(C(F)(F)F)cc(C(F)(F)F)c3)[C@H]2c2ccc(CO)cc2)cc1`, the z-score is 0.0073 (inactive) in experiment [1]; 4.55 (inactive) in [3]; 0.383 (inactive) in experiment [4]; 0.767 (inactive) in experiment [5]; 0.233 (inactive) in experiment [6]; 0.154 in [7]. Also, the z-score in experiment [8] was -1.75 (inactive); in [9] it was 0.194 (inactive); in experiment [10], -0.077. The molecule also displayed a composite z-score in experiment [2] of 0.108.
For the molecule `COCCOC(=O)N1C(=O)[C@@]2(c3cc(C#CC4=CCCCC4)ccc31)[C@H](C(=O)N1CCCCCCC1)[C@H]1C(=O)O[C@H](c3ccccc3)[C@H](c3ccccc3)N1[C@@H]2c1ccc(O)cc1`, the z-score in [1] is 1.63 (inactive); in experiment [3], -0.43 (inactive); in experiment [4], -1.2 (inactive); in experiment [5] it was -1.27 (inactive); in [6] it was -1.96 (inactive); in experiment [7] it was 2.44. The values for the z-score in experiment [8], in [9] and in experiment [10] were 0.67 (inactive), 0.257 (inactive) and 0.871, respectively. In [2], this molecule registered a composite z-score of 0.93.
